In PubChem BioAssay (EPA / NIEHS):
Records with an inconclusive call do not appear. Active and inactive are the calls of the source. Rule for the calls, unless noted: active = hit-call score of the fitted dose curve at least 0.9, where 1 is the maximum; inconclusive = response in the unintended direction; inactive = score below 0.9.

read-out: Cytochrome P450 2C9 (Homo sapiens) (UniProt P11712); experiment: CLD_CYP2C9_48hr: CellzDirect (CLD) Gene Expression Assay for xenobiotic metabolism (CYP2C9) at 48 hours (AID 2283701; active = hit-call score of the fitted dose curve at least 0.9, where 1 is the maximum; inactive = score below 0.9)
Method in brief: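 Primary human hepatocytes (two donor preparations) dosed daily for two days with test chemicals, 0.2% DMSO vehicle; harvested at 48 h. mRNA induction quantified by qNPA chemiluminescence, fitted for gain of signal against DMSO baseline; cytotoxicity annotated from phase-contrast morphology.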

Broad substrate specificity ATP-binding cassette transporter ABCG2 (Homo sapiens), sequence (Q9UNQ0 whole entry, looked up): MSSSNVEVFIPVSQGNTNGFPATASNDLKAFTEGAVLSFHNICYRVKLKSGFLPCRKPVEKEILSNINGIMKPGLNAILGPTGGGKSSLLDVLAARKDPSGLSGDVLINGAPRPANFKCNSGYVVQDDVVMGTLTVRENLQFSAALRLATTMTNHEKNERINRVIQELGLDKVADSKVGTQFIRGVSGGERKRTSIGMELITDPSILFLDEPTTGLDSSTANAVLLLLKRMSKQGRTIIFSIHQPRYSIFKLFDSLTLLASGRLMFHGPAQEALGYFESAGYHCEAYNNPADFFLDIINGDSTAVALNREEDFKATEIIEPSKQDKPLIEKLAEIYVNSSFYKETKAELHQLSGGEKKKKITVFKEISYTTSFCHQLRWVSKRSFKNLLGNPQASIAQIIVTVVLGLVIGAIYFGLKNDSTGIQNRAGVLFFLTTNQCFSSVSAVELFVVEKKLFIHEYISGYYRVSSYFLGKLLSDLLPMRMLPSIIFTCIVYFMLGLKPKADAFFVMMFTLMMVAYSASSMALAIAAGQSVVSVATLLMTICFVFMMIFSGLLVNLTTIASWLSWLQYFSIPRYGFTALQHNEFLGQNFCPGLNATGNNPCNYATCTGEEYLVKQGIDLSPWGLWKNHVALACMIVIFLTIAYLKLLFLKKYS

Row | SMILES | outcome
1 | Fc1ccc(Oc2ccnc3cc(Cl)cc(Cl)c23)cc1 | inactive
2 | COP(N)(=O)SC (stereo unspecified) | inactive
3 | CC(Oc1ccc(Cl)cc1Cl)C(=O)O (stereo unspecified) | inactive
4 | COc1nc(NC(C)C)nc(NC(C)C)n1 | inactive
5 | Cc1cc(Cl)ccc1OCC(=O)O | inactive

read-out: not listed separately; experiment: CLD_ACTIN_48hr: CellzDirect (CLD) Gene Expression Assay for Baseline Control (Actin) at 48 hours (AID 2283702)
Method in brief: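 Primary human hepatocytes (two donor preparations) dosed daily for two days with ToxCast chemicals at multiple concentrations versus 0.2% DMSO vehicle; harvested at 48 h. Actin mRNA measured as a background control by quantitative nuclease protection assay with chemiluminescence.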

Row | SMILES | outcome
6 | CCOC(=O)CC(SP(=S)(OC)OC)C(=O)OCC (stereo unspecified) | inactive
7 | CNC(=O)ON=CC(C)(C)SC | inactive
8 | CN(C)C(=S)SSC(=S)N(C)C | inactive
9 | N#Cc1nn(-c2c(Cl)cc(C(F)(F)F)cc2Cl)c(N)c1S(=O)C(F)(F)F (stereo unspecified) | inactive
10 | Cc1ccc(-c2c(Cl)nc(C#N)n2S(=O)(=O)N(C)C)cc1 | inactive
11 | COP(N)(=O)SC (stereo unspecified) | inactive
12 | CNC(=S)S | inactive
13 | Cc1c(F)c(F)c(COC(=O)C2C(/C=C(\Cl)C(F)(F)F)C2(C)C)c(F)c1F (stereo unspecified) | inactive
14 | CS/C(C)=N/OC(=O)N(C)SN(C)C(=O)O/N=C(\C)SC | inactive
15 | CC(C)C1(C)N=C(c2nc3ccccc3cc2C(=O)O)NC1=O (stereo unspecified) | inactive
16 | OC(c1ccc(Cl)cc1)(c1cncnc1)c1ccccc1Cl (stereo unspecified) | inactive
17 | Cc1cc(Cl)ccc1OCC(=O)O | inactive
18 | CCCCC(CC)COC(=O)c1ccccc1C(=O)OCC(CC)CCCC (stereo unspecified) | inactive

read-out: xenobiotic metabolism (CYP1A2), CYP1A2 (gene 1544); experiment: CLD_CYP1A2_48hr: CellzDirect (CLD) Gene Expression Assay for xenobiotic metabolism (CYP1A2) at 48 hours (AID 2283703)
Method in brief: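 Primary human hepatocytes from two donor preparations were dosed daily for two days at multiple concentrations in 0.2% DMSO vehicle. CYP1A2 mRNA was measured at 48 hours by chemiluminescent quantitative nuclease protection assay, with gain of signal fitted versus DMSO and cytotoxicity annotated from morphology.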

Row | SMILES | AC50 | outcome
19 | CCCCNC(=O)n1c(NC(=O)OC)nc2ccccc21 | 6.67 µM (active) | –
20 | Oc1ccccc1-c1ccccc1 | 9.96 µM (active) | –
21 | Fc1ccc(Oc2ccnc3cc(Cl)cc(Cl)c23)cc1 | 3.98 µM (active) | –
22 | CCCC1COC(Cn2cncn2)(c2ccc(Cl)cc2Cl)O1 (stereo unspecified) | 5.36 µM (active) | –
23 | CCOC(=O)CC(SP(=S)(OC)OC)C(=O)OCC (stereo unspecified) | 5.39 µM (active) | –
24 | CN(C)C(=S)SSC(=S)N(C)C | 34 µM (active) | –
25 | CON(C)C(=O)Nc1ccc(Cl)c(Cl)c1 | 1.27 µM (active) | –
26 | Cc1ccc(-c2c(Cl)nc(C#N)n2S(=O)(=O)N(C)C)cc1 | – | inactive
27 | COP(N)(=O)SC (stereo unspecified) | – | inactive
28 | CCNc1nc(Cl)nc(NCC)n1 | 8.97 µM (active) | –
29 | O=C(Nc1ccccc1)Nc1ccnc(Cl)c1 | 7.3 µM (active) | –
30 | CNC(=S)S | 20 µM (active) | –
31 | CCOP(=S)(OCC)SCn1c(=O)oc2cc(Cl)ccc21 | 3.96 µM (active) | –
32 | Cc1c(F)c(F)c(COC(=O)C2C(/C=C(\Cl)C(F)(F)F)C2(C)C)c(F)c1F (stereo unspecified) | 4.46 µM (active) | –
33 | CS/C(C)=N/OC(=O)N(C)SN(C)C(=O)O/N=C(\C)SC | – | inactive
34 | CC(C)C1(C)N=C(c2nc3ccccc3cc2C(=O)O)NC1=O (stereo unspecified) | – | inactive
35 | CC(Oc1ccc(Cl)cc1Cl)C(=O)O (stereo unspecified) | – | inactive
36 | COc1nc(NC(C)C)nc(NC(C)C)n1 | 7.97 µM (active) | –
37 | CC1=C(C(=O)Nc2ccccc2)SCCO1 | 31.1 µM (active) | –
38 | Cc1cc(Cl)ccc1OCC(=O)O | – | inactive
39 | CCCN(CCC)c1c([N+](=O)[O-])cc(S(N)(=O)=O)cc1[N+](=O)[O-] | – | inactive
40 | CCCCC(CC)COC(=O)c1ccccc1C(=O)OCC(CC)CCCC (stereo unspecified) | – | inactive
41 | C=CCC1=C(C)C(OC(=O)C2C(C=C(C)C)C2(C)C)CC1=O (stereo unspecified) | – | inactive

read-out: Broad substrate specificity ATP-binding cassette transporter ABCG2 (Homo sapiens) (UniProt Q9UNQ0); experiment: CLD_ABCG2_48hr: CellzDirect (CLD) Gene Expression Assay for ABC Transporter (ABCG2) at 48 hours (AID 2283704);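 for AC50: potency for induction of ABCG2 mRNA above the DMSO baseline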
Method in brief: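 Primary human hepatocytes from two donors, dosed daily for 2 days, 0.2% DMSO vehicle, several concentrations. ABCG2 mRNA at 48 h by qNPA chemiluminescence, gain fitted versus DMSO; cytotoxicity flagged by morphology.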

Row | SMILES | outcome | AC50
42 | Oc1ccccc1-c1ccccc1 | inactive | –
43 | Fc1ccc(Oc2ccnc3cc(Cl)cc(Cl)c23)cc1 | inactive | –
44 | CCCC1COC(Cn2cncn2)(c2ccc(Cl)cc2Cl)O1 (stereo unspecified) | inactive | –
45 | CCOC(=O)CC(SP(=S)(OC)OC)C(=O)OCC (stereo unspecified) | inactive | –
46 | CN(C)C(=S)SSC(=S)N(C)C | inactive | –
47 | N#Cc1nn(-c2c(Cl)cc(C(F)(F)F)cc2Cl)c(N)c1S(=O)C(F)(F)F (stereo unspecified) | – | 31.6 µM (active)
48 | COP(N)(=O)SC (stereo unspecified) | inactive | –
49 | CCNc1nc(Cl)nc(NCC)n1 | inactive | –
50 | O=C(Nc1ccccc1)Nc1ccnc(Cl)c1 | inactive | –
51 | CNC(=S)S | inactive | –
52 | Cc1c(F)c(F)c(COC(=O)C2C(/C=C(\Cl)C(F)(F)F)C2(C)C)c(F)c1F (stereo unspecified) | inactive | –
53 | CS/C(C)=N/OC(=O)N(C)SN(C)C(=O)O/N=C(\C)SC | inactive | –
54 | CC(C)C1(C)N=C(c2nc3ccccc3cc2C(=O)O)NC1=O (stereo unspecified) | inactive | –
55 | N#Cc1cc(Br)c(O)c(Br)c1 | inactive | –
56 | OC(c1ccc(Cl)cc1)(c1cncnc1)c1ccccc1Cl (stereo unspecified) | – | 33.4 µM (active)
57 | Cc1cc(Cl)ccc1OCC(=O)O | inactive | –
58 | CCCN(CCC)c1c([N+](=O)[O-])cc(S(N)(=O)=O)cc1[N+](=O)[O-] | inactive | –
59 | CCCCC(CC)COC(=O)c1ccccc1C(=O)OCC(CC)CCCC (stereo unspecified) | inactive | –
60 | C=CCC1=C(C)C(OC(=O)C2C(C=C(C)C)C2(C)C)CC1=O (stereo unspecified) | inactive | –

read-out: xenobiotic metabolism (CYP1A1), CYP1A1 (gene 1543); experiment: CLD_CYP1A1_48hr: CellzDirect (CLD) Gene Expression Assay for xenobiotic metabolism (CYP1A1) at 48 hours (AID 2283705)
Method in brief: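 Primary human hepatocytes from two donors dosed daily for two days at multiple concentrations, 0.2% DMSO vehicle; CYP1A1 mRNA induction at 48 h by qNPA chemiluminescence. Cytotoxicity noted by phase-contrast morphology.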

Row | SMILES | AC50 | outcome
61 | CCCCNC(=O)n1c(NC(=O)OC)nc2ccccc21 | 33.1 µM (active) | –
62 | Fc1ccc(Oc2ccnc3cc(Cl)cc(Cl)c23)cc1 | – | inactive
63 | CCCC1COC(Cn2cncn2)(c2ccc(Cl)cc2Cl)O1 (stereo unspecified) | 20 µM (active) | –
64 | CN(C)C(=S)SSC(=S)N(C)C | 29.7 µM (active) | –
65 | N#Cc1nn(-c2c(Cl)cc(C(F)(F)F)cc2Cl)c(N)c1S(=O)C(F)(F)F (stereo unspecified) | – | inactive
66 | CON(C)C(=O)Nc1ccc(Cl)c(Cl)c1 | 3.68 µM (active) | –
67 | Cc1ccc(-c2c(Cl)nc(C#N)n2S(=O)(=O)N(C)C)cc1 | 20 µM (active) | –
68 | CCNc1nc(Cl)nc(NCC)n1 | 3.92 µM (active) | –
69 | O=C(Nc1ccccc1)Nc1ccnc(Cl)c1 | 10.8 µM (active) | –
70 | CNC(=S)S | – | inactive
71 | CCOP(=S)(OCC)SCn1c(=O)oc2cc(Cl)ccc21 | 13.9 µM (active) | –
72 | Cc1c(F)c(F)c(COC(=O)C2C(/C=C(\Cl)C(F)(F)F)C2(C)C)c(F)c1F (stereo unspecified) | 20 µM (active) | –
73 | CS/C(C)=N/OC(=O)N(C)SN(C)C(=O)O/N=C(\C)SC | – | inactive
74 | CC(C)C1(C)N=C(c2nc3ccccc3cc2C(=O)O)NC1=O (stereo unspecified) | – | inactive
75 | COc1nc(NC(C)C)nc(NC(C)C)n1 | 4.52 µM (active) | –
76 | N#Cc1cc(Br)c(O)c(Br)c1 | – | inactive
77 | CC1=C(C(=O)Nc2ccccc2)SCCO1 | 36.1 µM (active) | –
78 | OC(c1ccc(Cl)cc1)(c1cncnc1)c1ccccc1Cl (stereo unspecified) | – | inactive
79 | CCCN(CCC)c1c([N+](=O)[O-])cc(S(N)(=O)=O)cc1[N+](=O)[O-] | 28.9 µM (active) | –
80 | CCCCC(CC)COC(=O)c1ccccc1C(=O)OCC(CC)CCCC (stereo unspecified) | – | inactive
81 | C=CCC1=C(C)C(OC(=O)C2C(C=C(C)C)C2(C)C)CC1=O (stereo unspecified) | – | inactive
